Measurements reported in PubChem BioAssay AID528 (NMMLSC, 2006).
Screen size: about 24,000 compounds; fewer than 10 were called active. Not shown: some 9% with an inconclusive outcome.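 Rule for the calls: active = fluorescent ligand binding to cells raised by more than 40% of the manganese-induced maximum; inconclusive = compound's own fluorescence above 85% of the ligand control signal; inactive = the rest.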 Not all results are given here.

target: Integrin alpha-4 (Homo sapiens) (UniProt P13612); assay: enhancers of LDV-FITC binding to VLA-4 integrin, primary screen, Jurkat cells, flow cytometry (AID 528); settings: hits give high values, screened at 10 µM (by protocol);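 note: 0% = ligand binding without compound and 100% = manganese-stimulated maximal binding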
Sequence (P13612 whole entry, looked up): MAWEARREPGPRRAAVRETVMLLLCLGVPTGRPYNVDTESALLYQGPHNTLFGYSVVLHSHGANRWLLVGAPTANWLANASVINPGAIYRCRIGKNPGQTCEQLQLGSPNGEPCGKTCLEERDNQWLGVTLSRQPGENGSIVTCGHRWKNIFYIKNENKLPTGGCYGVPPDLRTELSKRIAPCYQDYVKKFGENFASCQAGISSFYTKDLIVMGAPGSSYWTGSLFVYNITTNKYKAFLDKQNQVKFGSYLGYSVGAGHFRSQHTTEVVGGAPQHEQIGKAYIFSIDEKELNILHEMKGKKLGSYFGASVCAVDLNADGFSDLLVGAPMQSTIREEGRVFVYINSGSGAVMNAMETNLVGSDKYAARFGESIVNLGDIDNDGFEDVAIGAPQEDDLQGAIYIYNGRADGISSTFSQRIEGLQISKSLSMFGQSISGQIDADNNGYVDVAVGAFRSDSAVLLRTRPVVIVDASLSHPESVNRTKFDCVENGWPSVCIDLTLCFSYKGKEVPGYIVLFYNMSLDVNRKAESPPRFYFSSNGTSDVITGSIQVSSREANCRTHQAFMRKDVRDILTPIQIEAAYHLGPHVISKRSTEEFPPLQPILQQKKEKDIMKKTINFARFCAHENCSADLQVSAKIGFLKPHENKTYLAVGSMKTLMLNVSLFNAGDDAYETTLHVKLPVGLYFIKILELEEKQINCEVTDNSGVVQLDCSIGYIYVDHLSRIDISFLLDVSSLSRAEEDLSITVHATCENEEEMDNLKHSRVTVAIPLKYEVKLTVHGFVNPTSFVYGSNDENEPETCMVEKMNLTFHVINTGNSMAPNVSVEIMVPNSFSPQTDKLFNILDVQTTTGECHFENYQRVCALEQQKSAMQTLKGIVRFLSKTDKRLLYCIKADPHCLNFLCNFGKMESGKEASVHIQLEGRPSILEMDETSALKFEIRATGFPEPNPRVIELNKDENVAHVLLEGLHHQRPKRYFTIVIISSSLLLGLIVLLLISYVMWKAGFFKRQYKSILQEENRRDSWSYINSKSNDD

Q: For CCOC(=O)Cn1c(N)c(C(=O)OC)sc1=S, which activation is on record?
A: The activation was -9% (inactive).

Q: CCOc1ccc(/C(O)=C2/C(=O)C(=O)N(Cc3cccnc3)C2c2ccc(N(C)C)cc2)c(C)c1 (configuration not stated) was tested. Which activation did it give?
A: Its activation is -4% (inactive).

Q: For CCOC(=O)C1CCN(C(=O)C2CCN(S(=O)(=O)CC)CC2)CC1, which activation is on record?
A: The activation was 0% (inactive).

Q: For Cn1nnnc1SCc1cc(=O)[nH]c2ccccc12, which activation is on record?
A: The activation was -4% (inactive).

Q: For O=C(CC(NCCN1CCOCC1)C(=O)O)Nc1cccc(Cl)c1 (configuration not stated), which activation is on record?
A: Its activation is 5% (inactive).

Q: For CC(=O)Nc1cc(C(=O)O)ccc1S(=O)(=O)c1ccc(Cl)cc1, which activation is on record?
A: Its activation is 5% (inactive).

Q: How did the activation turn out when O=C(c1ccc(=O)[nH]c1)N(Cc1ccco1)C1(C(=O)NC2CCCCC2)CCCCC1 was run?
A: Its activation is 8% (inactive).

Q: COC(=O)c1cc(S(=O)(=O)NC2CCN(Cc3ccccc3)CC2)cn1C was tested. Which activation did it give?
A: Its activation is 12% (inactive).

Q: How did the activation turn out when CC(c1ccco1)N(C(=O)c1ccc(S(=O)(=O)N2CCCCC2)cc1)c1ccccn1 (configuration not stated) was run?
A: Its activation is -5% (inactive).

Q: Which activation does the source give for O=C1CC(c2cccc(F)c2)C2=C(CCCC2=O)N1 (configuration not stated) here?
A: Its activation is 0% (inactive).

Q: For Cc1nc(NC(=O)C23CCC(C)(C(=O)O2)C3(C)C)sc1C (configuration not stated), which activation is on record?
A: Its activation is 2% (inactive).

Q: For CC1Cc2nc(SCC(=O)Nc3ccccc3F)n(C)c(=O)c2S1 (configuration not stated), which activation is on record?
A: The activation was -5.7% (inactive).

Q: With Cc1ccc(C)c(NS(=O)(=O)c2cc(Br)cnc2N)c1 as the molecule, how does the activation read?
A: Its activation is -9% (inactive).

Q: Which activation does the source give for O=C1CC(c2cccc(Br)c2)C2=C(CCCC2=O)N1 (configuration not stated) here?
A: The activation was -3% (inactive).

Q: For COc1cccc(NC(=O)Cn2cnc3sc(C)c(S(=O)(=O)N4CCN(C)CC4)c3c2=O)c1, which activation is on record?
A: The activation was 1% (inactive).

Q: CCOC(=O)CSc1nnc(CNC(=O)c2cccs2)n1-c1ccccc1 was tested. Which activation did it give?
A: Its activation is -4% (inactive).

Q: O=C1N=C(N2CCOCC2)CS1 was tested. Which activation did it give?
A: Its activation is 5% (inactive).

Q: With C=CCOC(=O)C1=C(C)OC(N)=C(C#N)C1c1ccc(F)cc1 (configuration not stated) as the molecule, how does the activation read?
A: Its activation is -2.5% (inactive).

Q: Which activation does the source give for CCOC(=O)c1ccc(Nc2cc(C)nc3nc(C)nn23)cc1 here?
A: Its activation is 5% (inactive).

Q: How did the activation turn out when COCCCNC(=O)CCc1nc2cccnc2n1Cc1ccc(OC)cc1 was run?
A: Its activation is 4% (inactive).

Q: How did the activation turn out when COc1cccc(Oc2ccc(N)cc2)c1 was run?
A: The activation was 8% (inactive).

Q: CCCN1CCN(C(=O)Cn2ncc3ccccc32)CC1 was tested. Which activation did it give?
A: The activation was 5% (inactive).

Q: Which activation does the source give for Cc1cccc(N2CCN(C(=O)C3CCN(S(=O)(=O)c4cnc[nH]4)CC3)CC2)c1C here?
A: The activation was 0% (inactive).

Q: For COc1cccc(NC(=O)C2CCCN2C(=O)OCc2ccccc2)c1 (configuration not stated), which activation is on record?
A: Its activation is -5% (inactive).

Q: Which activation does the source give for CC(=O)c1c(C)[nH]c(C(=O)NCCCN2CCCC2)c1C here?
A: Its activation is 1% (inactive).

Q: For COc1cc2[nH]c(=S)n(CCN3CCCCC3C)c(=O)c2cc1OC (configuration not stated), which activation is on record?
A: Its activation is -3% (inactive).

Q: Which activation does the source give for Cn1c(=O)cc(OCCCC(=O)N2CCN(c3ccccn3)CC2)c2ccccc21 here?
A: The activation was -10% (inactive).

Q: How did the activation turn out when Cc1cccn2c(=O)c3cc(C(=O)NCc4ccccn4)n(C)c3nc12 was run?
A: Its activation is -2% (inactive).

Q: How did the activation turn out when Cc1nc(SCC(=O)Nc2cc(C)on2)c2c3c(sc2n1)CCCC3 was run?
A: Its activation is -3.5% (inactive).

Q: Which activation does the source give for COc1ccc(C(=O)N(CCN2CCOCC2)CC(=O)NC2CCCC2)cc1OC here?
A: Its activation is 6.5% (inactive).

Q: With O=C(CN1CCOc2ccccc21)N1CCC(Cc2ccccc2)CC1 as the molecule, how does the activation read?
A: The activation was -1% (inactive).

Q: For CCOC(=O)CSc1nnc(CNC(=O)Cc2ccccc2)n1-c1ccccc1OC, which activation is on record?
A: The activation was -3% (inactive).

Q: For CC1CCC(NS(=O)(=O)c2ccc3c(c2)n(C)c(=O)c(=O)n3C)CC1 (configuration not stated), which activation is on record?
A: The activation was 6% (inactive).

Q: COc1cc(OC)cc(-c2nc3nc(C)c(CCC(=O)NCc4ccco4)c(C)n3n2)c1 was tested. Which activation did it give?
A: The activation was -2.7% (inactive).

Q: With Cc1cc(C)nc(-n2nc(C)cc2NC(=O)c2ccc(Br)o2)n1 as the molecule, how does the activation read?
A: The activation was 1.5% (inactive).

Q: Which activation does the source give for Cc1nc2ccc(NC(=O)N3CCC(c4ccccc4)C3)cc2nc1C (configuration not stated) here?
A: Its activation is -3% (inactive).

Q: With O=C(CNS(=O)(=O)c1ccc(Br)s1)NCc1ccc2c(c1)OCO2 as the molecule, how does the activation read?
A: The activation was -4% (inactive).
